Source: PubChem BioAssay
Mac1 fbg inh – inhibitors of CD11b/CD18 adhesion to fibrinogen, primary screen, K562 cells, luminescence | inhibition, % at 10 µM | ATPlite luminescence; Mn2+ added to activate the integrin | Integrin beta-2 (Homo sapiens) + Integrin alpha-M (Homo sapiens), P05107+P11215 | AID 1497, 2009 | 93,000 tested, 0.54% active;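 active = primary inhibition of 50% or more at 10 µM, then 40% or more on retest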
Target sequence (P05107 whole entry, looked up, other chains not shown): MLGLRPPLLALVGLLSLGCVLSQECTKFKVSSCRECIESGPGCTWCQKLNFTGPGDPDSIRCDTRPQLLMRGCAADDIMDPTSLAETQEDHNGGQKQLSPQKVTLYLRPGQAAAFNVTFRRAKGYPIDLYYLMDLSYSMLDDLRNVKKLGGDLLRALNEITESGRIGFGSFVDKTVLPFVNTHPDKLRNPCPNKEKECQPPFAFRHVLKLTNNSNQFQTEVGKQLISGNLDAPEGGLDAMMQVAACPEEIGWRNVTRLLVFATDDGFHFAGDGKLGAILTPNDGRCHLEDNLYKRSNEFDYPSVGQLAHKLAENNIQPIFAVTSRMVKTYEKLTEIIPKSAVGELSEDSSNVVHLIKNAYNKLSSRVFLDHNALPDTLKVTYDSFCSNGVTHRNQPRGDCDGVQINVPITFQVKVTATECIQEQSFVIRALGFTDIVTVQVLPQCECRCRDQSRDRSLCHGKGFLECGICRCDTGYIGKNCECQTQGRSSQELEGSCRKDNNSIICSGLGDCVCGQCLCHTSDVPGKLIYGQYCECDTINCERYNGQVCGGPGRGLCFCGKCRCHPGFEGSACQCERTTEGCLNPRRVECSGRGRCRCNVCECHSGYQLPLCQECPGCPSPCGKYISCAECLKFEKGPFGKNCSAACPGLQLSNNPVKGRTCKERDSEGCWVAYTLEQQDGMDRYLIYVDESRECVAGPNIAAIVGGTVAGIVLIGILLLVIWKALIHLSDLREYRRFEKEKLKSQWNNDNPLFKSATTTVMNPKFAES
CYP2C9 activ – human CYP2C9 activators, primary screen, biochemical, luminescence; recombinant CYP2C9, luciferin-H conversion; hits give high values; factor 1 = untreated enzyme, 0 = blocked; Cytochrome P450 2C9 (Homo sapiens), P11712; activation factor at 5 µM; AID 1024, 2008; 96,000 tested, 1.4% active;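 active = activation factor of 2 or more for CYP2C9 at a 5 µM dose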;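 also: 0 = sulfaphenazole-blocked wells and 1 = vehicle-only wells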
CYP2C19 act – human CYP2C19 activators, primary screen, biochemical, luminescence. recombinant CYP2C19, luciferin-H EGE luminescence; hits give high values; 0 = fully inhibited enzyme, 1 = untreated enzyme. activation factor at 5 µM. Cytochrome P450 2C19 (Homo sapiens), P33261. 96,000 tested, under 10 active. AID 1025, 2008;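 active = activation factor of at least 2 at 5 µM in the primary screen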;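 also: 0 = wells with 2.5 mM tranylcypromine and 1 = vehicle-only wells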
CYP2C9 inhib – blockers of cytochrome P450 2C9 activity – biochemical, luminescence, ADME assay, primary screen; 96,000 tested, 20% active; CYP2C9 Supersomes, luciferin-H conversion; inhibition, % at 5 µM;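 active = blocking of liver enzyme CYP2C9 beyond about 50% at 5 µM, limit read from the data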
Mac1 fbg enh – enhancers of CD11b/CD18 adhesion to fibrinogen, primary screen, K562 cells, luminescence. AID 1499, 2009. 93,000 tested, 0.07% active. ATPlite luminescence. activation, % at 10 µM. Integrin beta-2 (Homo sapiens) + Integrin alpha-M (Homo sapiens), P05107+P11215;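 active = 10 µM primary screen giving 50% or more activity, confirmed by 40% or more on retest at that dose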
CYP2C19 inhib – blockers of cytochrome P450 2C19 activity – biochemical, luminescence, ADME assay, primary screen; 96,000 tested, 21% active; CYP2C19 Supersomes, luciferin-H EGE luminescence, 30 min; P33261; inhibition, % at 5 µM;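 active = CYP2C19 inhibition above a set limit at 5 µM in the primary screen, cut at about 50% in these data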;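 also: plate controls were negative control wells for no effect and 2.5 mM tranylcypromine positive control for full effect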
An asterisk follows results filed as active; · = no result shown. The list is not random: actives were taken first. Their share in the collection is about 28%.

SMILES	Mac1 fbg inh	CYP2C9 activ	CYP2C19 act	CYP2C9 inhib	Mac1 fbg enh	CYP2C19 inhib
Cc1c(C)c2cc(Cl)c(OCc3nn[nH]n3)cc2oc1=O	-2	0.1	0.1	94*	6	92*
O=C(O)c1cc(-c2ccc(O)cc2)nc2ccccc12	-6	1	1.1	-3	-6	-12
CC1=C(C(=O)Nc2ccccc2)C(c2ccc(C)cc2)N=C(Nc2nc3ccccc3o2)N1 (stereo not drawn)	6	0.7	0.9	35	2	11
CCOC(=O)Cn1nnnc1C(CC)N(Cc1cc2c(C)cc(C)cc2[nH]c1=O)C1CCCC1 (stereo not drawn)	-6	1	1	4	0	1
COC(=O)c1sccc1NC(=O)CN(C)NS(=O)(=O)c1ccc([N+](=O)[O-])cc1	·	0.9	1	12	·	2
COC(=O)c1ccc(S(=O)(=O)N(Cc2cc3cc4c(cc3[nH]c2=O)OCO4)C2CCCCC2)cc1	-10	1	1	1	-3	-2
O=C(CCn1c(=O)sc2ccccc21)NCc1ccccc1	-10	1.9	0.2	-90	10	80*
COC(=O)C1=C(C)NC(C)=C(C(=O)OC)C1c1cn(-c2ccccc2)nc1-c1ccco1	1	0.2	0.6	83*	-4	43
Cc1ccc(-c2noc(CSc3nc(N)cc(N)n3)n2)cc1	42	0.6	0.8	41	-8	24
COCC(=O)Nc1cc(C(=O)Nc2cccc(C)c2C)ccc1Cl	0	0.4	1	58*	0	0
CCCCNC(=O)c1cn(-c2ccc(OCC)cc2)c(=O)c2cc(OC)c(OC)cc12	0	0.6	0.9	38	0	6
CCn1c(CNc2ccc(F)cc2)nnc1SCC(=O)Nc1ccc(OC)cc1OC	5	0.9	0.5	11	-5	50*
O=C1C2C(C(=O)N1Cc1ccco1)C1C=CC2C12CC2 (stereo not drawn)	-27	1.1	0.9	-9	0	12
Cc1ccc2c(CSc3nnc(N)s3)cc(=O)oc2c1	-5	0.6	0.2	40	-1	85*
CCOc1cc(C#N)c(NC(=O)c2cccnc2Cl)cc1OCC	-11	0.3	1.1	65*	-2	-7
Cc1ccc(NC(=O)CSc2ncc(-c3ccccc3)n2C(=O)c2ccccc2)cc1	·	0.4	0.3	59*	·	69*
CCOC(=O)C(NCc1ccc2c(c1)OCO2)(NC(=O)CC)C(F)(F)F (stereo not drawn)	0	0.1	0	88*	-6	97*
Cc1cccc(NC(=O)COc2ccccc2)c1	-3	0.8	0.2	21	0	83*
COC(=O)c1ccc(OC(=O)c2ccc(OC)c(OC)c2)c(OC)c1	1	0.9	0.8	11	-2	17
COc1cc(OC)cc(C(=O)Nc2ncc3c(n2)CC(C)CC3=O)c1 (stereo not drawn)	-9	1.1	1	-11	2	2
Cc1cc(NC(=O)CSc2nnc(C(C)N(C)C)n2Cc2ccccc2)no1 (stereo not drawn)	-2	0.9	0.9	5	-1	6
O=C(NC1CC2CCCC(C1)N2C(=O)NC1CCCCC1)c1ccccc1 (stereo not drawn)	-11	1	1	0	0	2
Clc1ccc(OCCSCc2nc3ccccc3[nH]2)cc1	76*	0.4	0.4	57*	-12	64*
O=C(CSc1nc2ccccc2[nH]1)c1ccc(Cl)s1	2	0.1	0	92*	4	98*
Clc1ccc2[nH]cc(-c3nnnn3-c3ccc4ccccc4c3)c2c1	71	1.2	1.1	-16	-13	-5
SMILES	Mac1 fbg inh	CYP2C9 activ	CYP2C19 act	CYP2C9 inhib	Mac1 fbg enh	CYP2C19 inhib
CCOC(=O)N1CCC(NC(=O)C(NC(=O)C2CCC(C)CC2)C(C)CC)CC1 (stereo not drawn)	-14	0.7	0.5	26	-4	53*
O=S(=O)(Cc1nc2ccccc2s1)c1ccccc1	-9	2.3*	0.6	-125	4	44
CCn1c(C(C)NC(C)=O)nc2ccccc21 (stereo not drawn)	-23	1	1.1	-2	-2	-7
CCOC(=O)Cc1csc(NC(=O)c2c(O)c3ccccc3n(C)c2=O)n1	51	1.2	1	-22	-1	-4
c1ccc(-c2nn3nnnc3c3ccccc23)cc1	-11	1.2	0.5	-18	1	52*
Cc1ccc(S(=O)(=O)Oc2ccc(C(c3c(C)[nH][nH]c3=O)c3c(C)[nH][nH]c3=O)cc2)cc1	-3	1	0.8	5	-2	24
Cc1nnc(SCC(=O)NC2CCCCC2)n(N)c1=O	8	1	1.2	-4	-3	-19
COc1cc2c(cc1OC)C(c1ccc(-c3cc(Cl)ccc3Cl)o1)=NCC2	15	0.1	0.3	89*	-6	73*
COCCn1c(Cc2ccccc2)nnc1SCc1ccc([N+](=O)[O-])cc1	-7	·	·	·	0	·
Cc1cc(SCC(=O)NC(=O)NCc2ccco2)nc2c(C)cccc12	-6	0.8	0.7	22	7	33
O=C(NCC1CCCO1)[C@@H]1CSC2c3ccccc3C(=O)N21 (stereo partly drawn)	13	0.8	0.9	22	-1	14
CC(=O)c1cn(CC(=O)NCC2CCCO2)c2ccccc12 (stereo not drawn)	-3	1	0.8	-2	4	17
CCOC(=O)C1CCN(Cc2ccc(Cl)c(Cl)c2)CC1	-4	0.5	0.6	51*	0	36
COc1ccc(NC(=O)CN(C)S(=O)(=O)c2ccc3c(c2)CCC(=O)N3)c(OC)c1	-3	1.7	0.5	-70	-4	55*
COCCn1c(C)cc(C(=O)COC(=O)c2n[nH]c3ccccc23)c1C	53*	1.7	0.7	-66	-6	34
CN(Cc1ccccc1)c1ccc(S(=O)(=O)N2CCOCC2)cn1	-33	1.4	0.7	-37	2	30
COc1ccc(NC(=O)C2CCCN2S(=O)(=O)c2ccc3c(c2)CCC(=O)N3)cc1Cl (stereo not drawn)	16	0.3	1.1	65*	0	-6
CCn1c(C(=O)N2CCC(C(=O)NCCCSC3CCCCC3)CC2)cc2sccc21	-1	1.7	0.5	-68	3	53*
CC(C(=O)OCc1nnc(-c2ccccc2)o1)N1C(=O)c2ccccc2C1=O (stereo not drawn)	4	0.4	0.8	56*	1	22
